Here are results for ten compounds from PubChem BioAssay (NCI).

SMILES strings stand for the structures. This is part of a sample that, as a whole, favours compounds with a hit. Of some 79,000 tested, about 15% had one in any assay. Values without a mark were called inactive. Activity calls are given as the source filed them. Rule as the data show it: active = growth inhibition above about 70%; inactive = the rest.

A short description of experiment [1]: NCI Yeast Anticancer Drug Screen. Data for the rad50 strain (AID 155).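 Also: 0% = growth of vehicle-only cultures of the same strain.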 Particulars: S. cerevisiae rad50 strain growth inhibition, stronger effect = higher value. A digest of the protocol: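 A DNA repair-deficient yeast mutant serves as the test organism; compound-induced growth inhibition is calculated against vehicle-treated cells.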
Experiment [2] in a line: NCI Yeast Anticancer Drug Screen. Data for the mec2-1 strain (AID 157). To be noted: S. cerevisiae mec2-1 strain, stronger effect = higher value. A digest of the protocol:
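Strain: mec2-1 (DNA repair/cell cycle alteration). Compound exposure, then growth measured; inhibition expressed relative to vehicle.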

Experiment [3] is described as follows: NCI Yeast Anticancer Drug Screen. Data for the sgs1 mgt1 strain (AID 161).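 Also: 0% = growth of cultures given vehicle only.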 To be noted: S. cerevisiae sgs1 mgt1 strain, stronger effect = higher value. A digest of the protocol:
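Read-out: growth inhibition vs vehicle controls. Cells: mutant yeast strain deficient in DNA damage repair.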

The nature of experiment [4]: NCI Yeast Anticancer Drug Screen. Data for the cln2 rad14 strain (AID 165).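 Also: 0% = growth equal to vehicle treated cultures.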 Particulars: S. cerevisiae cln2 rad14 strain, stronger effect = higher value. A digest of the protocol:
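Compounds are applied to the cln2 rad14 yeast strain, and growth is then compared with that of vehicle-treated cultures to give inhibition.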

Experiment [5] can be described thus: NCI Yeast Anticancer Drug Screen. Data for the bub3 strain (AID 167). Particulars: S. cerevisiae bub3 mutant strain, stronger effect = higher value. A digest of the protocol:
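Inhibition values come from growth of compound-treated mutant yeast normalised to vehicle-treated controls.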

Experiment [6] in a line: NCI Yeast Anticancer Drug Screen. Data for the mlh1 rad18 strain (AID 175). Particulars: S. cerevisiae mlh1 rad18 strain growth inhibition, stronger effect = higher value. A digest of the protocol:
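Read-out is yeast growth inhibition, calculated against vehicle-only controls. The compound was applied to a strain engineered with DNA damage repair alterations.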

[7] abbreviates: at 5.0 µM (retest, dose inferred, filed as 0.5).
The mark [8] stands for this setting: at 50.0 µM (retest, dose inferred, filed as 5.0).

On to `N=C(N)c1ccc(Nc2ccc(-c3cc4ccc(C(=N)N)cc4[nH]3)cc2)cc1`, for which the growth inhibition was 99% (active) in experiment [1] (setting [7]); 98% (active) in experiment [1] (setting [8]); 98.5% (active) in experiment [1] (at 50.0 µM); 99% (active) in experiment [2] (setting [7]); 99% (active) in experiment [2] (setting [8]); 98.8% (active) in experiment [2] (at 50.0 µM). In addition, the growth inhibition was 99% (active) in experiment [3] (setting [7]); 99% (active) in experiment [3] (setting [8]); 98.8% (active) in experiment [3] (at 50.0 µM); 99% (active) in experiment [4] (setting [7]); 98% (active) in experiment [4] (setting [8]); 98.3% (active) in experiment [4] (at 50.0 µM). Further, the growth inhibition in experiment [5] (setting [7]) is 99% (active); in experiment [5] (setting [8]) it was 98% (active); in experiment [5] (at 50.0 µM), 99% (active); in experiment [6] (setting [7]) it was 99% (active); in experiment [6] (setting [8]), 98% (active); in experiment [6] (at 50.0 µM) it was 98.5% (active).

In the case of `CC(=O)N(C1=C(Cl)C(=O)c2ccccc2C1=O)c1ccc(Cl)cc1`, the growth inhibition in experiment [1] (setting [7]) was 98% (active); in experiment [1] (setting [8]), 99% (active); in experiment [1] (at 50.0 µM) it was 97.8% (active); in experiment [2] (setting [7]) it was 99% (active); in experiment [2] (setting [8]) it was 99% (active); in experiment [2] (at 50.0 µM), 95.3% (active). Moreover, the growth inhibition in experiment [3] (setting [7]) was 100% (active); in experiment [3] (setting [8]), 99% (active); in experiment [3] (at 50.0 µM) it was 99.2% (active); in experiment [4] (setting [7]), 95% (active); in experiment [4] (setting [8]) it was 99% (active); in experiment [4] (at 50.0 µM) it was 78% (active). Also, the growth inhibition was 97% (active) in experiment [5] (setting [7]); 99% (active) in experiment [5] (setting [8]); 79.8% (active) in experiment [5] (at 50.0 µM); 99% (active) in experiment [6] (setting [7]); 99% (active) in experiment [6] (setting [8]); 96.7% (active) in experiment [6] (at 50.0 µM).

Consider `N#CSCc1ccc(Cl)c(CSC#N)c1`, for which the growth inhibition in experiment [1] (setting [7]) is 18%; in experiment [1] (setting [8]), 99% (active); in experiment [1] (at 50.0 µM), 99% (active); in experiment [2] (setting [7]) it was 4%; in experiment [2] (setting [8]) it was 99% (active); in experiment [2] (at 50.0 µM), 99.3% (active). Further, the growth inhibition in experiment [3] (setting [7]) is 8%; in experiment [3] (setting [8]) it was 99% (active); in experiment [3] (at 50.0 µM), 98.8% (active); in experiment [4] (setting [7]) it was 10%; in experiment [4] (setting [8]), 98% (active); in experiment [4] (at 50.0 µM) it was 98.2% (active). The growth inhibition is 16% in experiment [5] (setting [7]); 100% (active) in experiment [5] (setting [8]); 98.8% (active) in experiment [5] (at 50.0 µM); 10% in experiment [6] (setting [7]); 99% (active) in experiment [6] (setting [8]); 99% (active) in experiment [6] (at 50.0 µM).

As for `CCCCNCCCCCCCCCCCl`, the growth inhibition is 47% in experiment [1] (setting [7]); 98% (active) in experiment [1] (setting [8]); 99% (active) in experiment [1] (at 50.0 µM); 65% in experiment [2] (setting [7]); 99% (active) in experiment [2] (setting [8]); 96.5% (active) in experiment [2] (at 50.0 µM). For the same compound, the growth inhibition in experiment [3] (setting [7]) was 79% (active); in experiment [3] (setting [8]), 99% (active); in experiment [3] (at 50.0 µM) it was 98.8% (active); in experiment [4] (setting [7]), 60%; in experiment [4] (setting [8]) it was 98% (active); in experiment [4] (at 50.0 µM), 64.8%. Besides, the growth inhibition in experiment [5] (setting [7]) is 56%; in experiment [5] (setting [8]), 99% (active); in experiment [5] (at 50.0 µM), 97.2% (active); in experiment [6] (setting [7]), 84% (active); in experiment [6] (setting [8]), 99% (active); in experiment [6] (at 50.0 µM) it was 98% (active).

With `O=[N+]([O-])c1ccc2c(c1)Cc1cc(O)c(I)cc1-2`, the growth inhibition in experiment [1] (setting [7]) was 3%; in experiment [1] (setting [8]), 91% (active); in experiment [1] (at 50.0 µM), 97.5% (active); in experiment [2] (setting [7]) it was 13%; in experiment [2] (setting [8]), 92% (active); in experiment [2] (at 50.0 µM), 97.8% (active). The growth inhibition in experiment [3] (setting [7]) was 3%; in experiment [3] (setting [8]), 93% (active); in experiment [3] (at 50.0 µM) it was 96.7% (active); in experiment [4] (setting [7]), -10%; in experiment [4] (setting [8]), 91% (active); in experiment [4] (at 50.0 µM), 95.2% (active). In addition, the growth inhibition is -4% in experiment [5] (setting [7]); 93% (active) in experiment [5] (setting [8]); 95.8% (active) in experiment [5] (at 50.0 µM); -2% in experiment [6] (setting [7]); 95% (active) in experiment [6] (setting [8]); 97.2% (active) in experiment [6] (at 50.0 µM).

For `N#Cc1snc2sc(=O)sc12`, the growth inhibition in experiment [1] (setting [7]) is 99% (active); in experiment [1] (setting [8]), 100% (active); in experiment [1] (at 50.0 µM) it was 99.5% (active); in experiment [2] (setting [7]) it was 100% (active); in experiment [2] (setting [8]), 99% (active); in experiment [2] (at 50.0 µM), 99.7% (active). Besides, the growth inhibition is 100% (active) in experiment [3] (setting [7]); 100% (active) in experiment [3] (setting [8]); 99.5% (active) in experiment [3] (at 50.0 µM); 99% (active) in experiment [4] (setting [7]); 100% (active) in experiment [4] (setting [8]); 99.2% (active) in experiment [4] (at 50.0 µM). Moreover, the growth inhibition was 100% (active) in experiment [5] (setting [7]); 99% (active) in experiment [5] (setting [8]); 99.2% (active) in experiment [5] (at 50.0 µM); 100% (active) in experiment [6] (setting [7]); 99% (active) in experiment [6] (setting [8]); 99.5% (active) in experiment [6] (at 50.0 µM).

Turning to `COc1ccc(/C=C(\C#N)c2ccccc2)cc1OC`, the growth inhibition in experiment [1] (setting [7]) was 0%; in experiment [1] (setting [8]), 55%; in experiment [1] (at 50.0 µM), 86.6% (active); in experiment [2] (setting [7]), -18%; in experiment [2] (setting [8]), 29%; in experiment [2] (at 50.0 µM), 87.3% (active). In addition, the growth inhibition in experiment [3] (setting [7]) is 1%; in experiment [3] (setting [8]), 53%; in experiment [3] (at 50.0 µM), 88.5% (active); in experiment [4] (setting [7]) it was 30%; in experiment [4] (setting [8]) it was 34%; in experiment [4] (at 50.0 µM), 54.5%. The growth inhibition in experiment [5] (setting [7]) is 5%; in experiment [5] (setting [8]), 66%; in experiment [5] (at 50.0 µM), 84.4% (active); in experiment [6] (setting [7]), -6%; in experiment [6] (setting [8]), 64%; in experiment [6] (at 50.0 µM) it was 90.2% (active).

With `CN(C)c1ccc2c(c1)Cc1cc(NC(=O)/C=C/C(=O)O)ccc1-2`, the growth inhibition in experiment [1] (setting [7]) is -31%; in experiment [1] (setting [8]), -21%; in experiment [1] (at 50.0 µM), -6.7%; in experiment [2] (setting [7]), -10%; in experiment [2] (setting [8]) it was -19%; in experiment [2] (at 50.0 µM), -2.05%. In addition, the growth inhibition in experiment [3] (setting [7]) was -13%; in experiment [3] (setting [8]) it was 12%; in experiment [3] (at 50.0 µM) it was -8.55%; in experiment [4] (setting [7]), -5%; in experiment [4] (setting [8]), 6%; in experiment [4] (at 50.0 µM), -5.6%. Also, the growth inhibition was 2% in experiment [5] (setting [7]); -3% in experiment [5] (setting [8]); -10.7% in experiment [5] (at 50.0 µM); -2% in experiment [6] (setting [7]); 7% in experiment [6] (setting [8]); -4.7% in experiment [6] (at 50.0 µM).

On to `COC(=O)c1ccc(OC)cc1`, for which the growth inhibition in experiment [1] (setting [7]) was 2%; in experiment [1] (setting [8]), -1%; in experiment [1] (at 50.0 µM), 49.9%; in experiment [2] (setting [7]) it was 3%; in experiment [2] (setting [8]), -3%; in experiment [2] (at 50.0 µM) it was 3.4%. Also, the growth inhibition in experiment [3] (setting [7]) was -1%; in experiment [3] (setting [8]) it was -4%; in experiment [3] (at 50.0 µM) it was 49.8%; in experiment [4] (setting [7]), -1%; in experiment [4] (setting [8]), -7%; in experiment [4] (at 50.0 µM), 20.7%. The growth inhibition in experiment [5] (setting [7]) is 3%; in experiment [5] (setting [8]), 2%; in experiment [5] (at 50.0 µM) it was 69.1%; in experiment [6] (setting [7]), 3%; in experiment [6] (setting [8]) it was -3%; in experiment [6] (at 50.0 µM) it was 16.2%.

In the case of `O=[N+]([O-])c1ccc2c(N=Nc3ccc4ccccc4c3O)c(O)cc(S(=O)(=O)O)c2c1`, the growth inhibition in experiment [1] (setting [7]) is 32%; in experiment [1] (setting [8]) it was 34%; in experiment [1] (at 50.0 µM), 85.6% (active); in experiment [2] (setting [7]), 13%; in experiment [2] (setting [8]), 17%; in experiment [2] (at 50.0 µM), 55.8%. Moreover, the growth inhibition in experiment [3] (setting [7]) was 17%; in experiment [3] (setting [8]), 29%; in experiment [3] (at 50.0 µM), 74.7% (active); in experiment [4] (setting [7]), -32%; in experiment [4] (setting [8]) it was -68%; in experiment [4] (at 50.0 µM), 30.6%. Further, the growth inhibition in experiment [5] (setting [7]) was -7%; in experiment [5] (setting [8]), 22%; in experiment [5] (at 50.0 µM) it was 82.7% (active); in experiment [6] (setting [7]), 9%; in experiment [6] (setting [8]), 36%; in experiment [6] (at 50.0 µM), 86.5% (active).
